# Data published in the supplement of paper PMC10681739.
# What was measured:
# ETS1 [1] = molecular target: T1, ETS1 (UniProt P14921); test: ETS1 binding intensity (PBM fluorescence), ETS1 alone (arbitrary fluorescence units); higher = stronger binding; conditions: ETS1 concentration 1 nM; RUNX1 concentration 0 nM
# T1 sequence: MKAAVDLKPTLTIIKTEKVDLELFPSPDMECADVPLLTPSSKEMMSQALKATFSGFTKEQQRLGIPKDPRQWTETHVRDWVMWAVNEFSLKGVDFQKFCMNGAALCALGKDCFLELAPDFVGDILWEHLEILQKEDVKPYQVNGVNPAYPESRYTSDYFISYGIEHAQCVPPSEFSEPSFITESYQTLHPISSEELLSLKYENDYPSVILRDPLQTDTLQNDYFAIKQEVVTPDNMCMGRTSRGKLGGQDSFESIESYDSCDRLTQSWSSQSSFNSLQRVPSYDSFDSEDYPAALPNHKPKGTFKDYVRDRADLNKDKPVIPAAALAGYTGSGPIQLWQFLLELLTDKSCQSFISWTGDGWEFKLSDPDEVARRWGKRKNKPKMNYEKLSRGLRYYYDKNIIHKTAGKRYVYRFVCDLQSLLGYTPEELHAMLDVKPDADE
# RUNX1 [2] = molecular target: RUNX1 (UniProt Q01196); test: RUNX1 binding intensity (PBM fluorescence), RUNX1 alone (arbitrary fluorescence units); higher = stronger binding; conditions: RUNX1 concentration 2 nM; ETS1 concentration 0 nM
# Method: (§1)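 Cooperative gcPBM on 36-bp genomic probes with neighbouring ETS1 and RUNX1 sites. Recombinant human RUNX1 (2 nM) was incubated alone or with ETS1 (25 nM) and detected with anti-RUNX1 antibody plus Alexa488 secondary. Values are medians over 4 replicate spots; the RUNX1+ETS1 data were normalised to the RUNX1-only data. The probes sit in constant array flanks that are not printed.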
# ETS1 [3] = molecular target: T1, ETS1; test: ETS1 binding intensity (PBM fluorescence) in presence of RUNX1, normalised to ETS1-only experiment (arbitrary fluorescence units); higher = stronger binding; conditions: ETS1 concentration 1 nM; RUNX1 concentration 25 nM
# RUNX1 [4] = molecular target: RUNX1 (UniProt Q01196); test: RUNX1 binding intensity (PBM fluorescence) in presence of ETS1, normalised to RUNX1-only experiment (arbitrary fluorescence units); higher = stronger binding; conditions: RUNX1 concentration 2 nM; ETS1 concentration 25 nM
# Method: as §1
# 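For RUNX1 binding intensity (PBM fluorescence) in presence of ETS1, normalised to RUNX1-only experiment in this document: Full-length recombinant human ETS1 or RUNX1 bound to double-stranded 36-bp genomic probes on microarrays, detected by protein-specific primary antibody and Alexa488 secondary, spot fluorescence as median of four replicate spots.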
# 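For RUNX1 binding intensity (PBM fluorescence), RUNX1 alone in this document: Full-length recombinant human RUNX1 bound to double-stranded 36-bp genomic probes on a high-density microarray, scored as Alexa488 fluorescence per spot via anti-RUNX1 antibody, median of four replicate spots.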
# Sequence of RUNX1 (Q01196 whole entry): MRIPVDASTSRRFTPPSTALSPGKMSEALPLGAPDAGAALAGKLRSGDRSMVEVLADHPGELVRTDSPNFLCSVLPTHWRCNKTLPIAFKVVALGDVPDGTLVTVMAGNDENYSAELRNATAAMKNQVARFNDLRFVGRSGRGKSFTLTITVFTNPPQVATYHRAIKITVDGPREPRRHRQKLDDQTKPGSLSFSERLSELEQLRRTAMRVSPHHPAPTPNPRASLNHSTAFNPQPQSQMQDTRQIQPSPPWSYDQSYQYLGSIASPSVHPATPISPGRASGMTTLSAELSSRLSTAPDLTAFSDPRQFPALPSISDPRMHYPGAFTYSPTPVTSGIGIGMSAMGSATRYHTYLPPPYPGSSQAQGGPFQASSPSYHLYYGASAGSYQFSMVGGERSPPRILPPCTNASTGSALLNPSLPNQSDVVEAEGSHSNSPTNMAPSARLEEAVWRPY
Sequence,ETS1 binding intensity (ETS1 [1]),RUNX1 binding intensity (RUNX1 [2]),ETS1 binding intensity (ETS1 [3]),RUNX1 binding intensity (RUNX1 [4])
AGCCACATCCTGGACAAAAGCTGTGGTCTAGTAACC,430,911,556,2020
GCCGGTGAGGGCGGAAGTGGTAAGACTGACGTGTCC,6840,709,8740,2490
GTCTTAGGTCGGAAGTCTGTGGTCCCTGTTCACATG,796,835,910,953
CCTAGAACCGGAAGAGAAAGGGGCTGCGGTGCAGCA,1680,845,6270,1420
GAAAACACAGGAAGCCGTCCGCGCAACCGCGTTGCA,1520,840,2160,1150
GACCAGGCGAGAGGATGTGGGTATGAGGGAGGAGCT,819,835,1640,1090
CTGCAGATGCATTTCCTTTTTGTGGTAGCAAGCGTG,570,805,932,1470
AGCGGCCTGGGAGGAGGATGTGGTTACGTGGAGACC,1120,996,15200,1510
TCCCGGGGAGGAAGTGGCGAGAATGCGGGGGTGGGC,1340,906,1440,1120
CTGGTTTCCAACATCCTGTGGGCGGCCTGGTTTCAG,1260,785,1270,2210
TAACTACTTCCTTTTACTATCTACCACAATTTAATT,516,1620,510,2810
AATGATTACCTAACAGGAAAACCACATTGGTCATTT,1150,1180,3100,1130
AGCCGTTTCCGGCGCTCTACCCCGCCGCAGGCCGAG,833,859,979,2300
GCAGAAGAGGAAATGGTTTGCCTGTGCGGTGGGGGA,1370,821,3280,999
ACTCCCTAGAGCAGGAAGCCTGTGGTTTGTAATTGG,1140,1040,7950,1480
GGACGCCGCCGGAAGCGCGACCCGCACTCCCGGTAG,3650,794,3500,1260
GATTTGTCACAGGAAGTACCCACAGGCCAAGAAGTG,5230,817,5790,1260
GCGGAGGCGGAAGTCGTGCTGCTGCTGACCACGGCT,2560,741,3170,1370
GCTGCAGCAGGCGGGAAGTCTGCGGTTCGCGGGCTC,622,1150,6590,1830
TAAAACACCAGGAAACTCTGTGGTGAGTGGGAGGTG,787,1060,1220,903

Sequence,ETS1 binding intensity (ETS1 [1]),RUNX1 binding intensity (RUNX1 [2]),ETS1 binding intensity (ETS1 [3]),RUNX1 binding intensity (RUNX1 [4])
GAGCATAGCCTAGCAGGATGTGGTTAAATACATTTG,3320,747,32800,1970
CAGATCTGAAAGGGAAGTGGTTTCAAGAGGGTTCTT,967,729,1130,865
CTCCTTCCTGTGTGTTACTCTTAAAAACCACAGAGG,519,1230,1780,3040
TGCTTAGCAGGAAGTTAGTCTGCCTGTGGTAGCTCC,2770,734,3470,1020
GGGGAAGAGGGGAGGATGTCTGAGGTTTTAATTGTA,523,861,689,793
GTGAGCCTGTAAAGGAAATTGAGGTTATGTGGCTCA,981,694,1770,864
GACCTGGGTTTCCTGTCTGTACATCGCGGTTCCTAC,936,856,1260,1830
ATGCCTGTAGGAGGATGTGGTTTCTACACAACTCTG,981,926,5640,1400
ACCCGGATGTCGTTGGGCAGGAACTGCGGTGAGGGC,2580,829,7980,1490
GATACCCAGCCAGCGGAAGTGCGGTTAACTGCCCGA,4460,4990,18400,11100
GCCGCCTCTTCCTGTGTTGCAAACCACAGGTCCACC,1250,1570,2340,4540
GCCCCAGCGTTTCCTCTTACCCACAATGCCCCGCCC,794,1510,869,2330
CAAGAGCCGGAAGTCCCTTGTGCCGCAGTCCTTCCC,5720,800,6680,1510
GAAGCCAGGAAATGGTGCGTGTGCGGGGCCGGGCGC,982,663,1010,935
GAGTCTACAGCGGAAGCCACCACATGCCCCACCCCC,4820,904,5330,1200
CTCGTGGGTGCCGGAAGTGGAGGCGGTTGGTGGGGT,15200,707,15900,1410
AAGTTCTTCCGGGTCTGCAGTCTGTGGTGTGTTTGC,478,810,422,1710
CACCCAGTTTGAACTTCCTGGCGGTTTTGTTTACAC,673,972,853,1730
GCGCAAGCAGGAAGCGTTTGCGGTGATCCCGGCGAC,1890,746,9000,2000
